Screens: PubChem BioAssay, The Scripps Research Institute Molecular Screening Center
DAX1 inh-1 = inhibitors of DAX1 repression of SF-1 activated StAR promoter; inhibition, % at 6.8 µM; hit rate 1.1% among 370,000; HEK293T StAR-luciferase reporter, SF-1/DAX-1 repression relief;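 active means inhibition above the mean over all tested compounds plus 3 SD, cut at about 3.6% in these data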;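 further: 0% = DAX-1 cells with DMSO and 100% = cells lacking DAX-1 with DMSO; higher inhibition means more luminescence from relief of DAX-1 repression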
DAX1 inh-2 = inhibitors of human orphan nuclear receptor DAX1 (NR0B1); P51843; inhibition, % at 6.75 µM; hit rate 0.99% among 340,000; HEK293 Gal4-DAX1 luciferase reporter, luminescence;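 active means inhibition above the mean over all tested compounds plus 3 SD, cut at about 4.2% in these data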;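 further: 0% = DAX1-transfected cells with DMSO and 100% = empty-vector control cells with DMSO; inhibition shows as a rise in luminescence from relieved DAX1 repression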
Target sequence (P51843 207-470 limits assumed): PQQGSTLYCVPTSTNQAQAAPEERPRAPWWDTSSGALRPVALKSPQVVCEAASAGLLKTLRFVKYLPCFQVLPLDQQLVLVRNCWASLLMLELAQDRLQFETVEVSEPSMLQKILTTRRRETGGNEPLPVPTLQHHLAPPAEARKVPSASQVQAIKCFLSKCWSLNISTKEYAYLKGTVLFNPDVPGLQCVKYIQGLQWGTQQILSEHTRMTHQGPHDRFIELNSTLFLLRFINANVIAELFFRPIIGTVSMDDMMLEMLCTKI
ssDAF12 agonist = S. stercoralis DAF-12 activation, primary screen; HEK293 ssDAF-12/GRIP1 lit1-tk-luc reporter, luminescence; % of 3 µM dafachronic acid response; activation, % at 6.8 µM; hit rate 1% among 370,000; AID 652126;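 active means activation above the mean over all tested compounds plus 3 SD, cut at about 0.9% in these data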;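 further: 0% = DMSO-only wells and 100% = 3 µM delta7-dafachronic acid wells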
hgDAF12 agonist = hgDAF-12 agonism, primary luciferase screen | HEK293 GAL4-hgDAF12 UAS-luciferase reporter, agonist luminescence; normalized to butyrate control | activation, % at 6.8 µM | hit rate 1.8% among 370,000 | AID 687014;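 active means activation above a cutoff set at the mean of all screened compounds plus 3 SD, cut at about 10% in these data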;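 further: 0% = DMSO wells and 100% = sodium butyrate wells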
hcDAF12 agonist = H. contortus DAF-12 activation, primary screen; HEK293 hcDAF-12 lit1-tk-luc reporter, luminescence; 0% DMSO, 100% Δ7-dafachronic acid; activation, % at 6.8 µM; hit rate 1.4% among 370,000; AID 652067;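 active means activation above the mean of all tested compounds plus 3 SD, cut at about 5.5% in these data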;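 further: 100% = response to 3 µM Δ7-dafachronic acid high control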
* marks the source's active call; other numbers are inactive results; . = no result given. Shown are actives, neighbours in structure and some others; about 4.1% of the full set was active somewhere.

SMILES	DAX1 inh-1	DAX1 inh-2	ssDAF12 agonist	hgDAF12 agonist	hcDAF12 agonist
CC(COc1ccccc1C#N)CN1CCC(C(O)(c2ccccc2)c2ccccc2)CC1 (centres undefined)	0	.	-1	1	-2
CCn1c(=O)cc(OCC(=O)O)c2ccccc21	-1	0	-1	1	0
Cc1ccc(-n2c(SCC(=O)c3ccc(O)c(O)c3)nnc2-c2ccccc2)cc1	-2	.	-1	2	-1
Brc1cccc(C2Nc3cccc4cccc(c34)N2)c1	0	5.2*	0	2	2
O=C(NCCc1c[nH]c2ccccc12)OCc1cn(-c2ccccc2Cl)nn1	-1	.	0	-4	-2
CCOc1ccccc1-c1nnc(SCC(=O)NC2CC2)n1CC	-1	0	1.1*	3	4
CC(=O)Nc1sc(N/N=C/c2ccccc2)nc1-c1ccc(C)cc1	1	5.0*	-1	4	2
CN=Cc1nc(-c2ccccc2)oc1O	2	2	0	8	1
N#C/C(=C\c1ccccc1[N+](=O)[O-])C(=O)NCc1ccccc1	0	4.5*	-1	0	-1
O[C@H](COc1ccc(C(F)(F)F)cc1)CN1CCC(C(O)(c2ccccc2)c2ccccc2)CC1	2	.	-1	-2	-1
O=C(O)CNC(=O)/C(=C\c1ccc2c(c1)OCO2)NC(=O)c1ccc(Br)cc1	1	.	-1	4	-2
CN1C(=O)c2cc(NC(=O)c3ccccc3)ccc2OC[C@H]2O[C@@H](CC(=O)NCC3CC3)CC[C@@H]21	0	.	-1	0	0
COC[C@@H]1CCCN1c1cccc2c1S(=O)(=O)N1CC[C@H](C1)O2	0	.	0	-3	0
CC(/C=C/c1ccccc1F)=N\NC(=O)c1cccc(F)c1	3	2	-1	12*	0
CC(=NNc1nc2ccccc2o1)c1ncccn1	-5	-5	-1	-3	0
COc1cccc(C(=O)N/N=C(/CCC(=O)O)c2ccccc2)c1	0	0	-1	12*	1
O=C(NCCOc1ccccc1)c1ccccc1Cl	3	2	0	12*	4
CCCCCCCC(=O)O	0	4.7*	-1	0	0
COc1ccc(/C=N/NC(=O)c2c(C)nnn2-c2nonc2N)cc1OC	0	5.8*	-1	0	0
CCCC1CCC2(CC1)CCC2OC(=S)Nc1cccc(C(F)(F)F)c1 (centres undefined)	.	.	-2	-3	0
Cc1ccc(O)c(NC(=S)NC(=O)/C=C/c2ccco2)c1	-1	0	0	12*	4
O=C(Nc1cccc2ccccc12)N1CCCN(c2c(Cl)cncc2Cl)CC1	0	2	-1	-1	-2
N#C/C(=N/Nc1ccccc1F)C(=N)N1CCOCC1	1	0	-1	3	0
O=C(c1ccco1)N1CCCC(Nc2ccc3c(c2)OCCO3)C1 (centres undefined)	2	1	0	2	6.3*
CCOc1ccc(NC(=O)c2cc(-c3ccc(Cl)cc3)nc3ccccc23)cc1	-1	.	-1	0	0
SMILES	DAX1 inh-1	DAX1 inh-2	ssDAF12 agonist	hgDAF12 agonist	hcDAF12 agonist
O=S1(=O)c2c(cccc2N2CCSCC2)Oc2ccccc2CN1Cc1cn(Cc2ccc(Cl)cc2)nn1	-3	.	-1	-4	-2
Cc1ccc2c(c1)C1CS(=O)(=O)N(CC(C)C)C(=O)N1C2 (centres undefined)	3	.	-1	9	4
CN(Cc1ccc2c(c1)CCCN2C)C(=O)[C@@H](Cc1ccccc1)NC(=O)[C@H]1O[C@@H](n2ccc(=O)[nH]c2=O)[C@H](O)[C@@H]1O	0	.	-1	2	-3
O=C(CNC(=O)c1ccc(Cl)cc1)OCc1nc2ccccc2s1	0	-1	0	9	6.2*
CCCN=C(C)C1=C(O)c2ccccc2C1=O	1	5.3*	-2	10	1
Cc1cccc(NC(=S)N2CCN(Cc3ccccc3)CC2)c1C	0	-1	-1	1	5.9*
C=CCN(CC=C)CC(O)CN(c1cc([N+](=O)[O-])ccc1OC)S(=O)(=O)c1ccccc1 (centres undefined)	3.8*	0	0	2	1
CCCC(=O)Nc1sc(C(=O)Nc2cccc(N)c2)c(C)c1C(=O)OC	3.9*	0	-1	7	1
CCN(CC)CCn1c2c(c(SCC(=O)Nc3nc4ccc(C)cc4s3)nc1=O)CCC2	1	0	-1	3	-2
CC(=O)c1c(C)[nH]c(C(=O)CN2C(=O)NC3(CCCCC3)C2=O)c1C	4.1*	0	-1	0	-2
C=CCn1c(NCc2ccccc2)nc2ccccc21	0	7.1*	-1	1	2
OCCc1ccc(NCCc2cccs2)cc1	3	.	-1	11*	5
Fc1cccc(F)c1Cn1ccc2ccc(-c3ccc4ccn(Cc5c(F)cccc5F)c4c3)cc21	-1	.	0	1	-1
Clc1cccc(CN2CCCCCC2)c1	0	-1	-1	1	-2
Cc1ccsc1/C=N\NC(=O)c1ccc2c(c1)OCO2	4.0*	2	-1	10	4
COC(=O)Nc1ccc(C)c(NC(=O)OC)c1	0	-1	-1	0	6.4*
CCCCCCCCN1C(=O)[C@@H](CC(=O)N2CCCCC2)C[C@@]2(C(=O)OC)C1=C[C@H](COCc1ccccc1)O[C@@H]2C	0	.	-1	1	5.8*
COc1ccccc1NC(=O)NNC(=O)c1ccncc1	3.8*	-2	-1	0	4
CCCc1nc2c3ccccc3ccn2c1Cc1ccc(OC)cc1C	0	.	1.0*	1	3
Cc1ccc(-c2nnc(SCC(=O)NNC(=S)Nc3ccccc3)n2C2CCCCC2)cc1	0	.	-1	0	-2
CCCCN1CC(COCc2ccccc2)Oc2cccc(Sc3ccc(OC)c(OC)c3)c2S1(=O)=O (centres undefined)	4.2*	.	-1	3	1
CCN1CCCCC(NC(=O)c2ccccc2C)C1=O (centres undefined)	1	.	-1	3	1
O=C(CSc1ccccc1)Nc1ccc(N2CCOCC2)c(F)c1	4.4*	2	0	5	1
N=c1c2c(-c3ccccc3)c(-c3ccccc3)n(CCc3ccccc3)c2ncn1CCO	-2	.	-1	1	0
C=CCCC1CN(Cc2ccc(OC)cc2)S(=O)(=O)c2c(cccc2Sc2ccc(OC)c(OC)c2)O1 (centres undefined)	-1	.	-1	0	-2
CN1C(=O)[C@@](O)(c2cccn2C)c2cc(Cl)ccc21	0	.	0.9*	-1	-2
COc1cccc(-c2cc3nc(C)c(C)c(N4CCN(Cc5ccco5)CC4)n3n2)c1	.	.	-1	6	-1
